Assay [1] in a line: growth inhibition of DIPG glioma cells, dose response, cell-based, SU-DIPG-XVII, MIPE5.0, CellTiter-Glo, qHTS (AID 1347060; cut-off not given, nearly all actives have AC50 up to about 26 µM;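 on AC50: cells exposed to compound for 48 hours before viability readout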). The conditions noted are these: SU-DIPG-XVII viability, CellTiter-Glo ATP luminescence. (In ATP-based viability assays light output follows the ATP content of the culture.)
A short description of assay [2]: growth inhibition of DIPG glioma cells, dose response, cell-based, JHH-DIPG-1, MIPE4.0, CellTiter-Glo, qHTS (AID 1347062; cut-off not given, nearly all actives have AC50 up to about 27 µM;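 on AC50: cells exposed to compound for two days before readout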). The conditions noted are these: JHH-DIPG-1 viability, CellTiter-Glo ATP luminescence.
The nature of assay [3]: growth inhibition of DIPG glioma cells, dose response, cell-based, SU-DIPG-IV, MIPE4.0, CellTiter-Glo, qHTS (AID 1347063; cut-off not given, nearly all actives have AC50 up to about 30 µM;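 further: compound exposure lasted 48 hours before the viability readout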). Conditions: SU-DIPG-IV viability, CellTiter-Glo ATP luminescence.
A short description of assay [4]: SU-DIPG-VI glioma cell viability, MIPE4.0 library, CellTiter-Glo luminescence, qHTS (AID 1347066; cut-off not given, nearly all actives have AC50 up to about 30 µM;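 further: cells exposed to compound for 48 hours before readout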). The conditions noted are these: CellTiter-Glo ATP luminescence.
Assay [5] in a line: JHH-DIPG-1 glioma cell viability, MIPE5.0 library, CellTiter-Glo luminescence, qHTS (AID 1347067; cut-off not given, nearly all actives have AC50 up to about 26 µM;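 further: cells exposed to compound for 48 hours before readout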). Conditions: JHH-DIPG-1 glioma viability, CellTiter-Glo ATP luminescence.
A short description of assay [6]: SU-DIPG-XXV glioma cell viability, MIPE5.0 library, qHTS (AID 1347068; cut-off not given, nearly all actives have IC50 up to about 30 µM;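 on IC50: cells exposed to compound for 48 hours before viability readout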).
Assay [7] is described as follows: sensitizers of A549 cells to miR-34 induction, primary screen, imaging, A549 dox-inducible miR-34, nuclei and caspase counts (AID 1347080;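 active means compounds whose cell count with miR-34 switched on is under 0.7 times the count with it off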). Conditions: A549 miR-34 inducible, Hoechst nuclei count, 48 h.
Assay [8] in a line: survival rescue of mitochondrial mutant cells in low glucose, primary screen, MELAS cybrids, Rieske KO mouse fibroblasts, CellTiter-Glo (AID 1508586;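 active means mean z-score across replicates of 1.96 or higher in either the MELAS or the Rieske mutant cell line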;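 further: z relative to plate mean and SD of compound and empty wells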).
A short description of assay [9]: viability loss in pontine glioma line – cell-based, SU-DIPG-XXV, MIPE5.0, CellTiter-Glo, qHTS, dose response (AID 1347065; cut-off not given, nearly all actives have AC50 up to about 26 µM;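 further: cells exposed to compound for 48 hours before ATP readout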). The conditions noted are these: CellTiter-Glo ATP luminescence.
Assay [10] is described as follows: modifiers of HSF1 nuclear foci, imaging, Selleck Cancer Library (AID 1347162; in the data active means plate-normalised HSF1 focus index below about 0.46). The conditions noted are these: human cells, at 10 µM; SSMD: measured here: HSF1 foci SSMD mean; cell count: measured here: cell number; plate-normalised HSF1 focus index: stronger effect = lower value.
Assay [11] can be described thus: ovarian cancer cell viability with rucaparib, profiling panel, oncology-focused library, rucaparib conditional (AID 1508598). Conditions: patient-derived ovarian cancer cells, CellTiter-Glo viability, 144 h, stronger effect = lower value.
[12] abbreviates: stronger effect = lower value, cell number ratio, induced over uninduced.
Setting [13] is: measured here: relative caspase fold change +Dox/-Dox.
Where [14] appears, read: measured here: total cells with miR-34 induction, stronger effect = lower value.
Setting [15] is: measured here: total cells without miR-34 induction.
Where [16] appears, read: MELAS cybrid survival, CellTiter-Glo 48 h, stronger effect = higher value.
Setting [17] is: Rieske KO mouse fibroblast survival, CellTiter-Glo 72 h.

Values joined by “and” are separate entries in the source; they are usually repeats but may differ in a detail not shown here. Equal values may be shown once. Records with an inconclusive call do not appear. Active and inactive are the calls of the source.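 How the source made its calls, unless noted: active means normalized viability below 100% at a tested concentration; inactive means the rest.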

Consider `CCCCCCCCCCCC(CC1OC(=O)C1CCCCCC)OC(=O)C(CC(C)C)NC=O` (stereo not drawn), for which the outcome in assay [1], in [2], in assay [3], in [4], in assay [5] and in assay [6] was inactive. In addition, the fold change was 0.897 (inactive) and 0.881 (inactive) in [7] (setting [12]); 2.53 and 0.818 in assay [7] (setting [13]). Moreover, the cell count in assay [7] (setting [14]) was 9250 and 6710; in [7] (setting [15]), 10300 and 7610. Besides, the figures for the z-score in [8] (setting [16]) and in assay [8] (setting [17]) were 1.14 (inactive) and -1.74, respectively.
`CCOC(=O)[C@H]1O[C@@H]1C(=O)N[C@@H](CC(C)C)C(=O)NCCC(C)C`: the outcome in assay [1], in [2], in [3], in [9] and in assay [5] was inactive. Further, the results for the fold change in [7] (setting [12]) and in [7] (setting [13]) were 0.97 (inactive) and 0.856, respectively. For the same compound, the cell count in assay [7] (setting [14]) was 4650; in assay [7] (setting [15]), 4800.
As for `COc1cc2c(NC3CCN(C(C)C)CC3)nc(C3CCCCC3)nc2cc1OCCCN1CCCC1`, the AC50 – broadly, the concentration giving half of the maximal activity seen – in [1] was 23.5 µM (active); in assay [2] it was 8.33 µM (active); in assay [3], 18.7 µM (active); in assay [9], 20.9 µM (active). The IC50 – broadly, the point on the concentration scale where inhibition reaches its midpoint – in [6] is 23.5 µM (active).
`CC(C)CC(=O)Nc1n[nH]c2c1CN(C(=O)C1CCN(C)CC1)C2(C)C`: the AC50 in assay [1] is 6.61 µM (active); in assay [2], 1.05 µM (active); in assay [3] it was 2.35 µM (active); in assay [9], 10.5 µM (active); in assay [5] it was 4.17 µM (active). Further, the IC50 in [6] is 10.5 µM (active). The fold change in [7] (setting [12]) was 1.09 (inactive); in [7] (setting [13]) it was 0.942. In addition, the cell count in assay [7] (setting [14]) is 1320; in assay [7] (setting [15]) it was 1210; in assay [10] it was 7270. The compound further registered an SSMD in [10] of -5.41. Also, in [10], the plate-normalised HSF1 focus index is 0.661 (inactive). Further, the z-score in [8] (setting [16]) was 2.08 (active); in assay [8] (setting [17]), -0.842. The viability – broadly, a read-out of living cells in per cent, often relative to untreated cells – in assay [11] (at 0.000305 µM, OCI-C5x cells, with rucaparib 10 µM, 100% = cells with rucaparib alone) is 123% (inactive); in [11] (at 0.000305 µM, OCI-C5x cells, without rucaparib), 128% (inactive); in assay [11] (at 0.000305 µM, OCI-P5x cells, with rucaparib 20 µM, 100% = cells with rucaparib alone), 101% (inactive); in [11] (at 0.000305 µM, OCI-P5x cells, without rucaparib) it was 115% (inactive); in assay [11] (at 0.00122 µM, OCI-C5x cells, with rucaparib 10 µM, 100% = cells with rucaparib alone) it was 108% (inactive); in assay [11] (at 0.00122 µM, OCI-C5x cells, without rucaparib), 125% (inactive). Further, the viability in assay [11] (at 0.00122 µM, OCI-P5x cells, with rucaparib 20 µM, 100% = cells with rucaparib alone) is 101% (inactive); in [11] (at 0.00122 µM, OCI-P5x cells, without rucaparib), 118% (inactive); in assay [11] (at 0.00488 µM, OCI-C5x cells, with rucaparib 10 µM, 100% = cells with rucaparib alone), 120% (inactive); in [11] (at 0.00488 µM, OCI-C5x cells, without rucaparib), 128% (inactive); in assay [11] (at 0.00488 µM, OCI-P5x cells, with rucaparib 20 µM, 100% = cells with rucaparib alone), 95.7% (active); in [11] (at 0.00488 µM, OCI-P5x cells, without rucaparib), 112% (inactive). Moreover, the viability was 120% (inactive) in assay [11] (at 0.0195 µM, OCI-C5x cells, with rucaparib 10 µM, 100% = cells with rucaparib alone); 130% (inactive) in [11] (at 0.0195 µM, OCI-C5x cells, without rucaparib); 75.5% (active) in assay [11] (at 0.0195 µM, OCI-P5x cells, with rucaparib 20 µM, 100% = cells with rucaparib alone); 92.9% (active) in assay [11] (at 0.0195 µM, OCI-P5x cells, without rucaparib); 112% (inactive) in assay [11] (at 0.0781 µM, OCI-C5x cells, with rucaparib 10 µM, 100% = cells with rucaparib alone); 134% (inactive) in assay [11] (at 0.0781 µM, OCI-C5x cells, without rucaparib). In addition, the viability in assay [11] (at 0.0781 µM, OCI-P5x cells, with rucaparib 20 µM, 100% = cells with rucaparib alone) is 107% (inactive); in [11] (at 0.0781 µM, OCI-P5x cells, without rucaparib), 122% (inactive); in assay [11] (at 0.313 µM, OCI-C5x cells, with rucaparib 10 µM, 100% = cells with rucaparib alone) it was 109% (inactive); in [11] (at 0.313 µM, OCI-C5x cells, without rucaparib) it was 118% (inactive); in assay [11] (at 0.313 µM, OCI-P5x cells, with rucaparib 20 µM, 100% = cells with rucaparib alone) it was 99.5% (active); in [11] (at 0.313 µM, OCI-P5x cells, without rucaparib), 96% (active). The viability in [11] (at 1.25 µM, OCI-C5x cells, with rucaparib 10 µM, 100% = cells with rucaparib alone) is 109% (inactive); in assay [11] (at 1.25 µM, OCI-C5x cells, without rucaparib), 113% (inactive); in [11] (at 1.25 µM, OCI-P5x cells, with rucaparib 20 µM, 100% = cells with rucaparib alone), 75.7% (active); in [11] (at 1.25 µM, OCI-P5x cells, without rucaparib), 69% (active); in [11] (at 5 µM, OCI-C5x cells, with rucaparib 10 µM, 100% = cells with rucaparib alone), 45.8% (active); in assay [11] (at 5 µM, OCI-C5x cells, without rucaparib), 69.4% (active). The viability in assay [11] (at 5 µM, OCI-P5x cells, with rucaparib 20 µM, 100% = cells with rucaparib alone) was 25.6% (active); in [11] (at 5 µM, OCI-P5x cells, without rucaparib), 6.68% (active).

(Values after PubChem BioAssay.)
